Shown are actives, neighbours in structure and some others; about 2.5% of the full set was active somewhere.
WRN inhibitor: qHTS for Inhibitors of WRN Helicase. Bifunctional 3'-5' exonuclease/ATP-dependent helicase WRN (Homo sapiens), Q14191. actives 0.46% (n = 360,000). AID 651768, 2012. WRN helicase unwinding, fluorescent forked duplex, kinetic. Potency, µM (top dose mostly 114 µM), for the others: at the highest dose activity change, negative = inhibition, hits mostly inhibitors; note: % is set by controls: 0 for no effect and ±100 for the full control effect; nearly all actives have a fitted effect of over 55% in size
Target sequence (Q14191 whole entry, looked up): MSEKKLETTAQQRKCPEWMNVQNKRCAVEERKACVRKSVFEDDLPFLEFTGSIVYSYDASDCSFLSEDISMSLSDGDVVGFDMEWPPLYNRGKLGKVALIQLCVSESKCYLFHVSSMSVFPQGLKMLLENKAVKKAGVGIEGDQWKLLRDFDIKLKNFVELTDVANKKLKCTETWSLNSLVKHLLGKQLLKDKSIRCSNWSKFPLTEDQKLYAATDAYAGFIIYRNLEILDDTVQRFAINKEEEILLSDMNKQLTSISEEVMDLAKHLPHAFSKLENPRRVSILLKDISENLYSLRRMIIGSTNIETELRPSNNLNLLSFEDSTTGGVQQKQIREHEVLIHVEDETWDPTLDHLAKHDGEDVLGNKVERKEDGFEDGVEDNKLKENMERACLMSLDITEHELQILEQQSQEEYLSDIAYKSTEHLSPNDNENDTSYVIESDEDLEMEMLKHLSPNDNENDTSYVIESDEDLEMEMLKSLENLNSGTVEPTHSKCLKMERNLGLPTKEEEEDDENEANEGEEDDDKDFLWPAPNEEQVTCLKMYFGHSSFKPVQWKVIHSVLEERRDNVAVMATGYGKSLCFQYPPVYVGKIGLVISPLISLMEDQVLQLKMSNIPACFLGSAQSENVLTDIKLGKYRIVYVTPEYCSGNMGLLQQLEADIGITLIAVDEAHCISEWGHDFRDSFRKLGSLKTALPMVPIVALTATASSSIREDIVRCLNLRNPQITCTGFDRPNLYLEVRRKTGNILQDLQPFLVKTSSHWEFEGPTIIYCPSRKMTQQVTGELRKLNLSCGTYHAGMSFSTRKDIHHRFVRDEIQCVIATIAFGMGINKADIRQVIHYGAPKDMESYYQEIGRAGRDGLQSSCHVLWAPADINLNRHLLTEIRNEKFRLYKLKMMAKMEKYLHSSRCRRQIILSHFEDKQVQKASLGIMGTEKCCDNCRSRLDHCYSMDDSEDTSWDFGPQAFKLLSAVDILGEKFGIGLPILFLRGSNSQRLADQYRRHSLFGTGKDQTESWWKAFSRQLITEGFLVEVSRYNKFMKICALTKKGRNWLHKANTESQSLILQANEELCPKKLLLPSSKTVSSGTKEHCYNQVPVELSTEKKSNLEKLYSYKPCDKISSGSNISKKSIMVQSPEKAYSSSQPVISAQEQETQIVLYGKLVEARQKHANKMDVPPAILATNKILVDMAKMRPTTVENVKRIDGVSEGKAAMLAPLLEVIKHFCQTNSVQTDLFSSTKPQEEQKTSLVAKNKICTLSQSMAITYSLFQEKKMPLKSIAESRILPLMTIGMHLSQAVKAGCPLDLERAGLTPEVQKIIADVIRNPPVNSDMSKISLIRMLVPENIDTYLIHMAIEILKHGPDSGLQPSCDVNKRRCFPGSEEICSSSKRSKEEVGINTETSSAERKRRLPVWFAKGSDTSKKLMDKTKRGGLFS
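WRN at 20 nM final preincubated with compound 15 min at room temperature; reaction started with 100 nM fluorophore/quencher forked duplex oligonucleotide and 2 mM ATP final. Unwinding followed kinetically by red fluorescence (ex 525, em 598 nm).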
Pol eta inh: qHTS for Inhibitors of Polymerase Eta; AID 588591, 2011; recombinant Pol eta, fluorescent DNA replication assay; Potency, µM (series often up to 114 µM), inactives show at the highest dose activity change, negative = inhibition, most hits filed as inhibitors; actives 1.2% (n = 390,000); note: % is set by controls: 0 for no effect and ±100 for the full control effect
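Pol eta (10 nM) was preincubated with compounds for 15 min at room temperature, after which fluorescent replication substrate (50 nM final) was added to start the reaction. Fluorescence was read kinetically at 0 and 10 min.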
Pol beta inh: qHTS Assay for Inhibitors of DNA Polymerase Beta | P06746 | Pol beta primer extension/strand displacement, fluorescence kinetic | Potency, µM (highest dose often 114 µM), for inactives: at the top dose activity change, negative = inhibition, hits mostly inhibitors | actives 1.3% (n = 340,000) | AID 485314, 2010; note: % is set by controls: 0 for no effect and ±100 for the full control effect
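Pol beta (10 nM) was preincubated with compound for 15 min at room temperature. The reaction was then started with 50 nM substrate and read immediately and after a further 10 min at room temperature.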
Pol iota inh: qHTS for Inhibitors of Polymerase Iota; Pol iota fluorescent replication assay, 10 min; Potency, µM (doses to about 115 µM), for inactives: at the highest dose activity, negative = inhibition, hits mostly inhibitors; AID 588590, 2011; actives 1% (n = 390,000); DNA polymerase iota (Homo sapiens), Q9UNA4
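Pol iota at 10 nM preincubated 15 min with compounds at room temperature; reaction started with fluorescent substrate, 50 nM final. Fluorescence read kinetically at 0 and 10 min; buffer-only wells as negative control.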
L3MBTL1 block: qHTS Assay for the Inhibitors of L3MBTL1; AlphaScreen L3MBTL1–H3K9me1 peptide binding; actives 0.66% (n = 230,000); Lethal(3)malignant brain tumor-like protein 1 (Homo sapiens), Q9Y468; Potency, µM (highest dose often 57.1 µM), for the others: top-dose activity, negative = inhibition, most hits filed as inhibitors; note: % is set by controls: 0 for no effect and ±100 for the full control effect; nearly all actives have a fitted effect of over 60% in size
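Read-out is AlphaScreen signal from streptavidin donor and nickel chelate acceptor beads (10 ug/mL final each) bridging L3MBTL1 (50 nM) and biotinylated K9-monomethylated H3(1-15) peptide (75 nM), after 30 min compound exposure at room temperature.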
Pol kappa inh: qHTS for Inhibitors of Polymerase Kappa. DNA polymerase kappa (Homo sapiens), Q9UBT6. purified Pol kappa, fluorescent DNA synthesis assay, 10 min. Potency, µM (highest dose often 107 µM), without a hit: top-dose activity, negative = inhibition, actives largely listed as inhibitors. actives 0.53% (n = 400,000). AID 588579, 2011; note: % is set by controls: 0 for no effect and ±100 for the full control effect
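Kinetic fluorescence screen: compound preincubated 15 min RT with 10 nM enzyme; 50 nM substrate (final) initiates; reads at 0/10 min.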
* hit, by the source's call; ? = inconclusive; nt = no result shown; ! = not active in a repeat; [ ] = dose if it differs, or a comment. Calls come from the whole dose curve; as a rule, active = well fitted curve in the direction sought with a large enough effect; inconclusive = small, poorly fitted or top-dose-only effect, or another doubt; inactive = no such curve, though single readings can be large; an effect the other way counts as inactive or inconclusive. Potency is the fitted concentration of half-maximal effect.

SMILES	WRN inhibitor	Pol eta inh	Pol beta inh	Pol iota inh	L3MBTL1 block	Pol kappa inh
N#C/C(=C\c1ccc(N2CCCCC2)o1)C(=O)Nc1cccc(Br)c1	89µM*	?	-24%	?	-15%	-3%
O=C1OC2(CCCCC2)CC2=C1C1O[C@](c3ccsc3)(Cc3c1ccc1ccccc31)O2	nt	nt	10µM*	nt	nt	nt
COc1ccc(CCNC(=O)C(=O)NCC(c2cccs2)S(=O)(=O)c2ccc(C)cc2)cc1 (stereo not drawn)	nt	-9%	0%	-4%	nt	0%[60.1 µM]
COc1ccc(C2=Nn3c(nnc3-c3ccccc3F)SC2)cc1OC1CCOC1 (stereo not drawn)	nt	-7%	nt	-18%	10%	?
COc1cccc(N2CC(C(=O)Nc3nnc(SCc4ccccn4)s3)CC2=O)c1 (stereo not drawn)	-8%	4%	-7%	1%	-5%	-24%
COc1ccc(C(NC(=O)/C=C/c2ccco2)c2ccc(OC)cc2)cc1	-17%	?	16µM*	?	-11%	-7%
COc1ccc(/C=C/C(=O)NCCSCc2ccco2)cc1OC	-23%[57.1 µM]	-29%	-14%	71µM*	-14%	-40%
Cc1cc(C)cc(NC(=O)c2sc3nc(-c4cc5ccccc5oc4=O)[nH]c(=O)c3c2C)c1	nt	-12%	-6%	7%	nt	-13%
Cc1ccccc1-n1c(SCC(=O)NC2CC2)nc2ccccc2c1=O	10%	-3%	nt	nt	nt	nt
C(=N\N1CCOCC1)/c1ccsc1	-6%	-10%	4%	?	nt	-18%
COc1cccc2cc(C(=O)N3CC(C)OC(C)C3)c(=O)oc12 (stereo not drawn)	2%	4%	0%	11%	-1%	-11%
CCC[C@@H]1CCCO[C@@](C(=O)NCc2cc(C)n(C)n2)(C(F)(F)F)C1	5%	-19%	nt	89µM*!	nt	?
Cc1c(Cc2ccccc2)c(=O)oc2cc(OCC(=O)NC(Cc3ccc(Cl)cc3)C(=O)O)ccc12 (stereo not drawn)	-11%	-8%	8%	-4%	-3%	12%
CN1CCC(N2CCN(c3cccc(C(F)(F)F)c3)CC2)CC1	-1%	-8%	2%	35µM*	nt	1%
Cc1nn2c(=O)cc(COC(=O)c3ccc(NC(=O)CCc4ccccc4)cc3)nc2s1	nt	-1%	79µM*	-6%	nt	-9%[60.1 µM]
O=C(COc1ccc(/C=C\[N+](=O)[O-])cc1)N1CCOCC1	-14%[11.6 µM]	32µM*	-24%	32µM*	47%	-20%
O=[N+]([O-])c1cccc(N/N=C/c2cc([N+](=O)[O-])ccc2O)c1	-24%	3%	?	?	-9%	-27%
O=C(CSc1nccn1-c1ccc(Cl)cc1)Nc1ccc2c(c1)OCO2	-17%	-8%	-20%	-6%	-26%	-7%
CCOc1cc(CNc2ccc(O)cc2)cc(Br)c1OCc1ccccc1F	-36%	-24%	-14%	-101%	16µM*	-4%
CC(=O)c1ccc2c(c1)C1C=CCC1C(c1ccncc1)N2 (stereo not drawn)	-33%	?	?	32µM*	-22%	-13%
COc1ccc(CCNC(=O)C(=O)NCC(c2cccs2)S(=O)(=O)c2ccccc2)cc1 (stereo not drawn)	nt	-14%	?	89µM*	nt	-21%[60.1 µM]
CC1(C)[C@@H](O)CC[C@]2(C)[C@H]3C(=O)C=C4[C@@H]5C[C@@](C)(C(=O)O)CC[C@]5(C)CC[C@@]4(C)[C@]3(C)CC[C@@H]12	-6%	-17%	11%	13%	2%	34µM*!
CCCNC(=O)c1ccc2nc(-c3ccccc3)c(-c3ccccc3)nc2c1	-8%	-12%	-16%	5%	5%	-4%
Cc1nc2ccccc2[nH]c1=O	-2%	-4%	4%	-4%	-8%	16%
O=C1CC2(CCCCC2)CC(=O)N1CCc1ccccc1	7%	-28%	nt	20%	nt	-2%
SMILES	WRN inhibitor	Pol eta inh	Pol beta inh	Pol iota inh	L3MBTL1 block	Pol kappa inh
O=C(N/N=C/c1ccc([N+](=O)[O-])cc1)c1cc(C2CC2)nc2ccccc12	0%	-18%	3%	-22%	-8%	5%
COc1ccc(-c2coc3c(C)c4oc(=O)c(CC(=O)O)c(C)c4cc23)cc1	-14%	-13%	-6%	117%	nt	-1%
CC1=NN(c2ccc(C)cc2)C(=O)/C1=C\C=C\c1ccccc1	-6%[11.6 µM]	?	-5%	100%	?	-4%
CCc1ccccc1NS(=O)(=O)c1ccc2[nH]cc(C(=O)N3CCCCC3)c(=O)c2c1	nt	9%	22µM*	?	nt	-10%
COc1ccccc1CNC(=O)C1CCN(C2=NS(=O)(=O)C(c3ccc(C)c(C)c3)=C2C)CC1	nt	-3%	?	89µM*	nt	-2%[60.1 µM]
Cc1noc(C)c1NC(=O)N(C)C[C@@H]1Oc2ccc(NC(=O)C3CCCCC3)cc2C(=O)N([C@@H](C)CO)C[C@H]1C	5%	4%	nt	?	4%	-14%
O=[N+]([O-])c1ccc(Cn2cc(-c3cccc(C(F)(F)F)c3)nn2)cc1	-5%	-9%	-4%	89µM*	-7%	?
O=C(COC(=O)C1=COCCO1)Nc1ccc(Cl)cn1	3%	-24%	nt	44%	-8%	-7%
O=[S+]([O-])([O-])c1ccc2c(c1)cc([S+](=O)([O-])[O-])c1nn(-c3ccc(/C=C/c4ccc(-n5nc6c([S+](=O)([O-])[O-])cc7cc([S+](=O)([O-])[O-])ccc7c6n5)cc4[S+](=O)([O-])[O-])c([S+](=O)([O-])[O-])c3)nc12	nt	nt	nt	?	nt	10µM*
CNC(=S)N/N=C1\C(=O)c2cccc3cccc1c23	-25%[57.1 µM]	2%	14%	17%	-21%	-25%
COc1cccc(NC(=O)c2cc(-c3ccc(C)o3)nc3ccccc23)c1	-28%	79µM*	?	?	nt	?
C[C@H]1CN(S(=O)C(C)(C)C)[C@H](CCO)/C1=C\CCO (stereo partly drawn)	-7%	5%	nt	-7%	nt	6%
COc1cccc(CNC(=O)C2CCN(c3ncnc4c3nc3n4CCCCC3)CC2)c1	-5%	-3%	100µM*!	?	nt	-21%
Cc1ccc(C(NC(=O)C(C)C)c2cc([N+](=O)[O-])c3cccnc3c2O)cc1 (stereo not drawn)	-25%	?	23%	21%	25µM*	-4%
COc1ccc2nc(NC(=O)c3nc(S(=O)(=O)Cc4ccccc4F)ncc3Cl)sc2c1	nt	?	5.6µM*	?	nt	?
Cc1cc(SCC(=O)N/N=C/c2ccc(O)c(O)c2)c(C)cc1Br	-17%	-21%	16µM*	?	nt	-21%
Cc1cc2c(NC(=O)CC(C)(C)CC(=O)O)cccc2nn1	-1%[11.6 µM]	28µM*	-1%	20µM*	nt	?
O=C1c2cc(Br)ccc2N(Cc2ccc(Br)cc2)S(=O)(=O)C1c1cc(Cl)c(Cl)cc1[N+](=O)[O-] (stereo not drawn)	?	22µM*	nt	?	?	?
O=C(CCSCc1ccccc1Cl)NCc1ccco1	-10%	7%	19%	104%	nt	-16%
O=C(Nc1nnc(SCC(=O)N2CCCCC2)s1)c1cccs1	-6%	-10%	4%	3%	6%	4%
